Source: PubChem
Most compounds without a hit are left out; they make up all but 1% or so of the library.
S1P4 antagonist: blocks the human S1P4 receptor; S1P4-expressing cells, antagonist mode, reporter read-out; inhibition, % at 4.98 µM; actives 0.26% (n = 220,000); AID 1510; in the data active means inhibition above about 29%;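 further: 0% = wells stimulated with agonist and 100% = vehicle wells without agonist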
Target sequence (O95977 whole entry, looked up): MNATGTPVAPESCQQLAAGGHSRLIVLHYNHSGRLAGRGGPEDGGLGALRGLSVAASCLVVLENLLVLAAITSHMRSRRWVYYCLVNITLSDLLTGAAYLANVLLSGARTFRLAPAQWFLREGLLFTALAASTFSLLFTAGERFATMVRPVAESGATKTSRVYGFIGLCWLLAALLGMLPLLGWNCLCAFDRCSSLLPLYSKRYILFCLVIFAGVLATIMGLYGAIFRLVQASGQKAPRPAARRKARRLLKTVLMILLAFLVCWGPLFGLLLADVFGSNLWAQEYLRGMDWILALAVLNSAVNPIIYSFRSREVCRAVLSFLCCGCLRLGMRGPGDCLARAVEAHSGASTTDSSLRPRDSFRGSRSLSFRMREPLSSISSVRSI
HSV augment: HSV replication enhancement; maximum fold increase; AID 1956; HSV replication augmentation in cells, fold increase; actives 0.005% (n = 220,000); in the data active means maximum fold increase above about 1.5; tested in PC3 cells
TNF death inh: inhibitors of TNF-alpha induced necroptosis in Jurkat FADD-/- cells; Jurkat FADD-/- TNF necroptosis rescue, ATP luminescence, 24 h; 0 = TNF only, 100 = no-TNF cells; activation (protection from cell death), % at 10 µM; actives 0.068% (n = 220,000); AID 463075;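 active means activation, meaning protection from cell death, of at least 50% relative to plate controls; inactive means activation below 50%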;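 further: necroptosis triggered by 40 ng/mL TNF-alpha added together with compound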
zVAD death inh: blocks zVAD induced death of L929 cells; L929 zVAD necroptosis rescue, ATP luminescence, 24 h; with zVAD 60 µM; viability rescue, % at 10 µM; actives 0.38% (n = 220,000);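 active means activation, scaled between plate controls, above about 75%, limit read from the data; inactive means activation under that limit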;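 further: 0% = zVAD with DMSO and 100% = DMSO alone without zVAD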
S1P4 ag: agonists of human S1P4 receptor; O95977; S1P4-expressing cell line, agonist reporter assay; activation, % at 4.98 µM; actives 0.35% (n = 220,000); AID 1509; in the data active means activation above about 11%;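 further: 0% = DMSO vehicle and 100% = reference agonist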
Hsp70 act: transcriptional activators of Hsp70; HeLa Hsp70 promoter luciferase reporter, luminescence; scaled: vehicle 0, proteasome-inhibitor control 100%; activation, % at 10 µM; actives 0.04% (n = 200,000);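 active means activation above the mean across all tested compounds plus 3 SD, cutoff set per campaign, cut at about 5.5% in these data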;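 further: 100% = MG132 at 30 µM as the positive control and 0% = DMSO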
zVAD death conf: confirmed blocker of zVAD induced death in L929 cells | shares compounds with zVAD death inh | L929 zVAD-induced necroptosis rescue, ATP luminescence, 24 h | activation (protection from necroptosis), % at 10 µM | actives 16% (n = 760);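 active means mean protection from necroptosis of at least 50% over duplicate tests; inactive means mean protection below 50%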;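 further: 0% = cells with zVAD alone and 100% = vehicle cells without zVAD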
Numbers without * were called inactive.

Nc1nc2c(Cl)ccc(Cl)c2s1 was read as S1P4 antagonist -4, HSV augment inactive, TNF death inh -1, zVAD death inh 2, S1P4 ag 2 and Hsp70 act 0.
CCN1C(=O)CS/C1=N\S(=O)(=O)c1ccc(C)cc1 was read as S1P4 antagonist 11, HSV augment inactive, TNF death inh 0, zVAD death inh 0, S1P4 ag 0 and Hsp70 act 0.
CN(c1cccc(NC(=O)c2ccc(C(C)(C)C)cc2)c1)S(C)(=O)=O was read as S1P4 antagonist -6, HSV augment inactive, TNF death inh -2, zVAD death inh 77*, S1P4 ag 0, Hsp70 act 0 and zVAD death conf 36.
`CN1/C(=C\C(=O)c2cccnc2)C(C)(C)c2ccccc21` gave S1P4 antagonist -10, HSV augment inactive, TNF death inh 1, zVAD death inh 2, S1P4 ag 0 and Hsp70 act 0.
`CCO[C@@H]1OC(C(=O)NC2CC2)=C[C@H](c2ccccc2)[C@H]1CCCO` gave S1P4 antagonist 2, HSV augment inactive, TNF death inh 1, zVAD death inh -1, S1P4 ag -1 and Hsp70 act 0.
COc1ccc(Nc2nnc(-c3ccc(O)cc3)c3ccccc23)cc1 was read as S1P4 antagonist -8, HSV augment inactive, TNF death inh -7, zVAD death inh 75*, S1P4 ag 0, Hsp70 act 0 and zVAD death conf 39.
Screening CCOC(=O)c1ccc(NC(=O)Nc2ccn(C)n2)cc1 returned S1P4 antagonist -11, HSV augment inactive, TNF death inh 1, zVAD death inh 86*, S1P4 ag -3, Hsp70 act 0 and zVAD death conf 40.
For COc1cc(/C=N/Nc2ccc(C(F)(F)F)cn2)ccc1O the results were S1P4 antagonist 11, HSV augment inactive, TNF death inh 45, zVAD death inh 79*, S1P4 ag 1, Hsp70 act 0 and zVAD death conf 93*.
`CN1CCN(c2ccc(-c3ccnn3C(=O)Nc3ccccc3)cc2)CC1` gave S1P4 antagonist 7, HSV augment inactive, TNF death inh 9, zVAD death inh 84*, S1P4 ag -1, Hsp70 act 0 and zVAD death conf 29.
Screening C1=C(c2ccccc2)Nc2ccccc2N=C1c1ccccc1 returned S1P4 antagonist -29, HSV augment inactive, TNF death inh 1, zVAD death inh 0, S1P4 ag 0 and Hsp70 act 0.
`[O-]c1c[n+](-c2ccc(-[n+]3cc([O-])on3)cc2)no1` gave S1P4 antagonist -11, HSV augment inactive, TNF death inh 0, zVAD death inh -1, S1P4 ag 0 and Hsp70 act 0.
`CCCCC(=O)NCCc1ccc(S(N)(=O)=O)cc1` gave S1P4 antagonist -17, HSV augment inactive, TNF death inh -2, zVAD death inh -1, S1P4 ag 0 and Hsp70 act 0.
`COC(CNC(=O)c1ccc2c(c1)ncn2-c1ccc(F)c(F)c1)OC` gave S1P4 antagonist 7, HSV augment inactive, TNF death inh 1, zVAD death inh 77*, S1P4 ag 0, Hsp70 act 0 and zVAD death conf 35.
For COCC(=O)n1nc(-c2ccccc2)nc1NCc1ccccc1 the results were S1P4 antagonist -7, HSV augment inactive, TNF death inh 5, zVAD death inh 86*, S1P4 ag -2, Hsp70 act 0 and zVAD death conf 1.
`N#Cc1c(N)nc2c(c1-c1ccccc1)CCC2` gave S1P4 antagonist 0, HSV augment inactive, TNF death inh -5, zVAD death inh 79*, S1P4 ag 1, Hsp70 act 0 and zVAD death conf 8.
For O=C(NC(=S)Nc1cccc(NC(=O)c2ccc(Cl)cc2Cl)c1)c1cccs1 the results were S1P4 antagonist 1, HSV augment inactive, TNF death inh -1, zVAD death inh 77*, S1P4 ag 1, Hsp70 act 0 and zVAD death conf 35.
`COc1ccccc1C/C(N)=N/OC(=O)c1ccco1` gave S1P4 antagonist 12, HSV augment inactive, TNF death inh -1, zVAD death inh 5, S1P4 ag 0 and Hsp70 act 0.
For O=C(CSc1nc2ccccc2s1)Nc1cc(S(=O)(=O)N2CCOCC2)ccc1O the results were S1P4 antagonist 6, HSV augment inactive, TNF death inh 0, zVAD death inh 0, S1P4 ag 1 and Hsp70 act 0.
Screening Brc1ccc(/C=N/Nc2ccccn2)cc1 returned S1P4 antagonist -20, HSV augment inactive, TNF death inh 15, zVAD death inh 78*, S1P4 ag 1, Hsp70 act 0 and zVAD death conf 4.
O=C1C=C(c2ccccc2)C(=O)N1Nc1ccccc1 was read as S1P4 antagonist 28, HSV augment inactive, TNF death inh -11, zVAD death inh 0, S1P4 ag -3 and Hsp70 act 0.
Screening Cc1cccc(Cn2ncc(Cl)c(Cl)c2=O)c1 returned S1P4 antagonist 8, HSV augment inactive, TNF death inh -11, zVAD death inh 17, S1P4 ag -1 and Hsp70 act 0.
For CCC(=O)Nc1cccc(NC(=S)NC(=O)c2ccc(Cl)cc2Cl)c1 the results were S1P4 antagonist -17, HSV augment inactive, TNF death inh 0, zVAD death inh 1, S1P4 ag 1 and Hsp70 act 0.
`COc1cc(C2NC(=O)NC(C)=C2[N+](=O)[O-])cc(OC)c1OC` (stereo not drawn) gave S1P4 antagonist -15, HSV augment inactive, TNF death inh 3, zVAD death inh 1 and S1P4 ag -1.
`O=C(Cc1ccc(F)cc1)Nc1cccc(-c2ccc3nncn3n2)c1` gave S1P4 antagonist -8, HSV augment inactive, TNF death inh 5, zVAD death inh 89*, S1P4 ag -2, Hsp70 act 0 and zVAD death conf 3.
Screening Cc1ccc(C)c(C2=NNC(=NCc3ccccc3)SC2)c1 returned S1P4 antagonist -13, HSV augment inactive, TNF death inh 95*, zVAD death inh 77*, S1P4 ag 2, Hsp70 act 0 and zVAD death conf 25.
Screening S=C(Nc1ccc(Cl)cc1)c1nc2ccccc2s1 returned S1P4 antagonist 1, HSV augment inactive, TNF death inh -1, zVAD death inh 0, S1P4 ag 2 and Hsp70 act 0.
Screening O=c1oc2ccccc2nc1/C=C(O)/C=C\c1ccccc1 returned S1P4 antagonist -6, HSV augment inactive, TNF death inh 10, zVAD death inh 78*, S1P4 ag -1, Hsp70 act 0 and zVAD death conf 3.
Screening CC(C)(C)c1ccc(NC(=O)COc2ccc(-n3ccnc3)cc2)cc1 returned S1P4 antagonist 2, HSV augment inactive, TNF death inh -17, zVAD death inh 71, S1P4 ag 2 and Hsp70 act 0.
